# Shiga toxin inh – Shiga toxin inhibition; Vero cells, Shiga toxin protein synthesis inhibition reporter; inhibition, % at 38.7 µM; actives 9.2% (n = 290,000); AID 2315; in the data active means inhibition mostly above about 28%, no sharp cut-off; inactive means mostly below about 43%; further: 0% is about no effect
# AMA1-RON2 inh – disrupts binding of P. falciparum AMA1 to RON2; AID 720542; Potency, µM (titrated, usually from 58.2 µM), inactives show top-dose activity change, negative = inhibition, most hits filed as inhibitors; actives 0.2% (n = 360,000); AlphaScreen AMA1-biotinylated RON2 peptide binding; active means well fitted inhibition curve with a large enough effect; inconclusive means small, poorly fitted or top-dose-only effect; inactive means no such curve, though single readings can be large or run the other way;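 further: potency means the concentration at half of the fitted maximal effect; 0% = vehicle wells and -100% = peptide control; nearly all actives have a fitted effect of over 45% in size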
#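 AMA1 (3D7) with his tag at 25 nM final met compounds first, then biotinylated RON2 peptide at 25 nM; detection used donor plus acceptor beads, 10 µg/mL apiece, read by AlphaScreen after 30 min at room temperature.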
# LASV entry inh – Lassa virus entry inhibition. Lassa virus pseudotype entry inhibition, cell reporter. Potency, µM (highest dose often 37.9 µM), for the others: top-dose activity change, negative = inhibition, usual class: inhibitors. actives 1.2% (n = 300,000). AID 540256; calls by dose curve; tested in HEK293 cells; further: potency means the concentration at half of the fitted maximal effect; on the % scale 0 is the no-effect control and ±100 the full control effect; nearly all actives have a fitted effect of over 50% in size
# CHX counter – affects cycloheximide protein synthesis inhibition readout, counter-screen | cell reporter, cycloheximide protein synthesis inhibition counterscreen | max response, % | actives 12% (n = 300,000) | AID 2314; in the data active means max response mostly above about 13%, no sharp cut-off; inactive means mostly below about 14%; further: read at 38.3 µM for the half of the compounds with a filed dose; 0% is about no effect
# Marburg entry inh – blocks Marburg virus binding to or entry into cells | Marburg virus pseudotyped entry inhibition, cell reporter | Potency, µM (highest dose often 37.8 µM), for the others: at the top dose activity change, negative = inhibition, hits mostly inhibitors | actives 1.8% (n = 300,000); calls by dose curve; tested in HEK293 cells; further: potency means the concentration at half of the fitted maximal effect; on the % scale 0 is the no-effect control and ±100 the full control effect
# * hit, by the source's call; ? = inconclusive; / = no result given; [ ] = another dose, or the depositor's remark. The full list was thinned out, with hits kept by preference.
SMILES,Shiga toxin inh,AMA1-RON2 inh,LASV entry inh,CHX counter,Marburg entry inh
Cc1cccc(C(=O)O/N=C(\N)Cc2ccc([N+](=O)[O-])cc2)c1,21.5,1.1%,?,11.5,?
O=S(=O)(Nc1cccc(-c2ccc(N3CCCCCC3)nn2)c1)c1cccc(F)c1,115.7*,-7.4%,11.2%[46.1 µM],39.8*,/
COc1ccc(-c2nnc(-c3ccc(N)cc3)o2)cc1,61.9*,-2.8%,7.7%,43.9*,9.3%
Cc1ccc(CN(Cc2cc3cccc(C)c3[nH]c2=O)C(=S)NCCCN(C)C)cc1,-19.8,-18.6%,-12.0%,-2.6,4.47µM*
CN1CCc2nc(SCC(=O)Nc3ccc(OC(F)(F)F)cc3)c(C#N)c(-c3cccs3)c2C1,0.8,19.8%,5.4%,5.1,?
CC(C)N(N=Nc1ccc([N+](=O)[O-])cc1)C(C)C,-4.4,-20.3%,-9.2%,-0.8,18.2%
Clc1ccc(-c2cnnc(-c3ccccn3)n2)cc1,/,10µM*,/,/,/
Cc1ccc(-c2noc(-c3ccc(N4CCC(C)CC4)c([N+](=O)[O-])c3)n2)cc1,/,/,-4.6%[46.1 µM],/,-2.3%[46.1 µM]
CC(=O)Nc1ccc2nc(NC(=O)c3cccs3)sc2c1,77.5*,-2.4%,?,42.9*,?
COC(=O)c1[nH]c2ccc(Br)cc2c1NC(=O)CN1CCN(C2CCCCC2)CC1,-27.8,-4.1%,?,-8.9,6.51µM*
CCCN1Cc2cccc(C(=O)Nc3ccc4c(c3)OCCO4)c2C1=O,59.5,-1.6%,/,18.7*,/
COc1ccccc1N(C)S(=O)(=O)c1ccc(Cl)c(C(=O)NCc2ccco2)c1,/,-11.4%,-12.4%,/,?
CCOC(=O)Cn1nc(/C=C/c2ccc(C(C)C)cc2)ccc1=O,33.2,27.4%,?,9.7*,?
CC(=O)c1ccc(N2C(=NC(=O)C3CCCO3)SC3CS(=O)(=O)CC32)cc1 (stereo not given),-7.6,3.9%,-0.9%[46.1 µM],-2.4,?
COc1ccc(OC)c2c1sc(=NC(=O)C1CC1)n2C,-2.2,-2.7%,/,1.1,/
O=C(CNC(=O)c1ccc(F)cc1)N/N=C/c1cc(Br)ccc1OCc1ccccc1,10.4,31.7%,-9.7%,1.3,?
C/C(CC(=O)Nc1ccc(N(C)C)cc1)=N\NC(=O)c1ccncc1,28.5,45.3%,-0.9%,17.3,4.2%[46.1 µM]
C/C(=N\Nc1nc2c(s1)CCCC2)c1ccc(Cl)cc1,116.5*,-10.2%,-21.0%,82.7*,?
Cc1ccccc1C(=O)N(Cc1cccs1)C1CCS(=O)(=O)C1 (stereo not given),-7.6,12.8%,?,-1.8,-1.8%[46.1 µM]
CCc1ccc(C(=O)NC(=S)Nc2ccc3c(c2)OCCO3)cc1,71.8*,8.7%[11.6 µM],?,41.3*,-26.8%
COc1ccccc1N(CC(=O)NC1CCCC1)C(=O)CCC(=O)Nc1ccccn1,51.7,14.4%,/,-5.8,2.8%[46.1 µM]
COc1ccc(CCCNC(=O)C2CCC(=O)N(CCCN3CCCC3=O)C2)cc1 (stereo not given),-3.6,-8.3%,/,-1.4,/
CCOc1ccc2c(c1)sc(=NC(=O)C1CC1)n2C,61.8*,-17.5%,-3.7%,39.3*,0.8%
CN(C)CCCOC(=O)c1sc2ccccc2c1Cl,59.4*,1.7%,-13.0%[46.1 µM],39.4*,?
N=C1C(c2nc3ccccc3s2)=C(O)CN1Cc1ccco1,66.9*,68.8%,17.6%,26.0*,?
SMILES,Shiga toxin inh,AMA1-RON2 inh,LASV entry inh,CHX counter,Marburg entry inh
COc1cc(OC)cc(C(=O)NCCNc2nc3cc(C)cc(C)c3cc2C#N)c1,/,-2.2%,/,-1.8,/
CCCCOc1ccccc1C(=O)N(Cc1ccc(C)o1)C1CCS(=O)(=O)C1 (stereo not given),-2.7,-6.1%,15.1%[46.1 µM],-0.6,12.9%[46.1 µM]
CSc1ccc(CNc2ccc(Cl)cc2)cc1,79.3*,22.6%,-10.7%,26.7*,6.4%
O=C(Nc1nc2ccccc2[nH]1)Nc1ccccc1F,99.2*,8.0%,-22.4%[46.1 µM],34.6*,?
CCCCn1c(N)c(N(CC(C)C)C(=O)c2ccc(Br)s2)c(=O)[nH]c1=O,-4.4,3.3%,?,-4.7,20.6%
COc1ccc(CC(=O)N/N=C/c2ccc(-c3cccc(C(=O)O)c3)o2)cc1OC,194.8*,54.6%,/,71.1*,/
C=CCSc1n[nH]c(-c2ccc(OC)cc2)n1,116.0*,5.4%,-18.2%,60.6*,1.2%
O=C(NN=C1CCCC1)c1cc(-c2ccc(F)cc2)nc2ccccc12,28.5,59.3%,?,8.0,?
Cc1cc(-c2nnc(CCC(=O)N(C)Cc3cccc4ccccc34)o2)no1,62.6*,-5.1%,-2.3%[46.1 µM],19.6*,29.2%[46.1 µM]
O=C(/C=C/c1ccccc1Cl)c1ccc[nH]1,51.5*,-14.4%,0.2%,36.3*,?
CC1(C(=O)NS(=O)(=O)c2cccc(Cl)c2)CCN1C(=O)c1cccc2ccccc12 (stereo not given),/,-2.6%,/,/,/
CC1CCN(CC(C)OC(=O)c2ccc3c(c2)OCCO3)CC1 (stereo not given),28.1,10.3%,/,22.7*,/
O=C(NC(=S)Nc1ccc(CN2CCOCC2)cc1)c1cccc(F)c1,24.6,5.5%,?,22.5*,?
c1ccc2c(c1)CCC[C@H]2Nc1nc2ccccc2[nH]1,/,/,?,/,-8.0%
Cc1cc2cc(CN(Cc3ccco3)S(=O)(=O)c3c(C)ccc4nsnc34)c(=O)[nH]c2cc1C,-10.2,-6.8%,8.2µM*,-1.8,?
O=C(CCc1nnc(CCCCc2ccccc2)o1)N1CCCC(O)C1 (stereo not given),38.3,-4.9%,/,12.9*,/
Cc1ccc(/C=N/N=C/c2ccc(C)cc2)cc1,74.3*,20.9%,2.6%,36.5*,7.0%
CN(C)CC(C(=O)c1ccccc1)c1ccccc1 (stereo not given),-15.9,-13.8%,8.91µM*,-4.4,6.31µM*
O=C(CCCNS(=O)(=O)c1ccc(Cl)c(Cl)c1)NCCc1ccccn1,-13.7,9.1%,-10.6%,-1.4,7.5%
CN(C)CCN(C(=O)C1CCCCC1)c1nc2cc3c(cc2s1)OCCO3,/,-8.6%,/,/,/
c1ccc(CN2CCOCCOCCOCCOCC2)cc1,31.3,12.0%,-18.1%,-1.1,-10.6%[46.1 µM]
CSc1nc(N(C)NC(=O)c2ccc(F)cc2)c2ccccc2n1,-13.3,-12.0%,?,-1.7,1.26µM*
CCOC(=O)[C@]12CCC=C1N(Cc1ccc(Cl)cc1Cl)C(=O)[C@H](CC(=O)NCC13CC4CC(CC(C4)C1)C3)C2,/,-7.9%,/,/,/
O=C(N/N=C/c1cccnc1)c1cc(-c2cccs2)nc2ccccc12,1.3,11.8%,-16.7%,-2.8,?
COc1ccccc1Oc1ccc(N/C=C/C(=O)C(C)(C)C)cc1,44.9,?,0.8%[46.1 µM],13.7,12.7%[46.1 µM]
O=C(CNC(=O)c1ccccc1O)N/N=C/c1cc(Br)ccc1OC(=O)/C=C/c1ccco1,25.8,18.2%,5.62µM*,6.1,?
CCS(=O)(=O)N1CCCC(c2nc(-c3cccc(OC)c3)no2)C1 (stereo not given),103.7*,0.0%,-3.0%,42.0*,0.7%

# Compound activity deposited in PubChem BioAssay by National Center for Advancing Translational Sciences (NCATS).
